# Assay results from PubChem BioAssay (NCI).
# This is part of a sample that, as a whole, favours compounds with a hit. Of some 83,000 tested, about 20% had one in any assay.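 Step 1: grow cells in 96-well plates. Step 2: add test compound at a single concentration. Step 3: incubate 48 h. Step 4: record percent growth.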 A number with no mark means an inactive call. Activity calls are given as the source filed them. Rule for the calls: active = growth percent below 10; inactive = the rest.
# Key:
# Test in all cases: NCI-60 one-dose screen, 48 h (100 = growth as untreated, 0 = no growth, -100 = all killed)
# Details in all cases: 10 µM
# [1] = tested on: HCT-15 colon
# [2] = tested on: HT29 colon
# [3] = tested on: SNB-75 CNS
# [4] = tested on: SNB-19 CNS
# [5] = tested on: U251 CNS
# [6] = tested on: PC-3 prostate
# [7] = tested on: SK-MEL-5 melanoma
# [8] = tested on: UACC-62 melanoma
# [9] = tested on: LOX IMVI melanoma
# [10] = tested on: SK-MEL-28 melanoma
# [11] = tested on: SK-MEL-2 melanoma
# [12] = tested on: EKVX NSCLC
# [13] = tested on: SN12C renal
# [14] = tested on: UO-31 renal
# [15] = tested on: TK-10 renal
# [16] = tested on: ACHN renal
# [17] = tested on: A498 renal
# [18] = tested on: MOLT-4 leukemia
# [19] = tested on: CCRF-CEM leukemia
SMILES,growth [1],growth [2],growth [3],growth [4],growth [5],growth [6],growth [7],growth [8],growth [9],growth [10],growth [11],growth [12],growth [13],growth [14],growth [15],growth [16],growth [17],growth [18],growth [19]
C[C@@H](C[C@H](CCO)c1ccccc1)c1ccc2ccccc2c1,-75% (active),-72.8% (active),-8.12% (active),-78.3% (active),-95% (active),-89.2% (active),-87.9% (active),-76.2% (active),-94.5% (active),-79.3% (active),-0.232% (active),-44% (active),-80.8% (active),-86% (active),-6.8% (active),-91.3% (active),-0.126% (active),-54.2% (active),–
COc1cc(C(=O)/C(C)=C/c2c[nH]c3ccccc23)cc(OC)c1OC,9.94% (active),5.62% (active),36.3%,34%,18.1%,19.8%,-36.4% (active),40.2%,17.8%,66.2%,28.7%,33.5%,26.3%,48.8%,62.3%,28.1%,24.8%,17.5%,–
Cc1nn(-c2ccc(-c3ccc(OC(F)(F)F)cc3)cc2)c2nc(Cc3ccccc3)nc(N)c12,76.9%,59.6%,34.9%,39.3%,20.7%,64.4%,87.7%,85.6%,31%,103%,87.6%,72.3%,62.8%,28.3%,68.1%,16.7%,94.2%,68.6%,–
CCNCC(=O)Nc1ccc(C(=O)OCC)cc1,104%,90.7%,86.6%,109%,97.7%,98.3%,108%,99.2%,95%,103%,102%,104%,98.6%,95%,86.2%,108%,86%,87.5%,96.4%
O=C(Nc1cccc2c1CCCC2)c1cc2ccccc2cc1O,30.8%,90.5%,63.8%,30.1%,33.8%,12.8%,-37.8% (active),23%,27.2%,34.2%,41.1%,59.8%,25.6%,17.5%,88.1%,38.4%,10.6%,20.6%,20.9%
Nc1ccn(Cc2nnc(CCC(=O)c3nc4ccccc4[nH]3)o2)c(=O)n1,89.2%,89.5%,67.5%,91%,85.6%,77%,68.9%,66.2%,53.9%,104%,100%,84.1%,87.1%,44.2%,100%,87%,61.7%,8.54% (active),–
CN(C)CCCOc1ccccc1NC1=C(Cl)C(=O)C(Nc2ccccc2OCCCN(C)C)=C(Cl)C1=O,-49% (active),-51% (active),35%,-87.1% (active),-86.1% (active),-20.8% (active),-96.3% (active),-77.8% (active),-74.9% (active),14.1%,-63.8% (active),-82% (active),-86.7% (active),-99% (active),-98.3% (active),-98% (active),65.1%,-33.8% (active),-16.5% (active)
COc1cc(C(=O)n2nc(-c3cc(OC)c(OC)c(OC)c3)nc2N)cc(OC)c1OC,100%,82.7%,81.9%,102%,97.3%,95.7%,94.5%,102%,95.8%,97%,91.2%,90.6%,109%,83.2%,98.1%,95.8%,77.6%,81.5%,96.7%
O=C(Nc1ccc2c(O)cc(S(=O)(=O)O)cc2c1)c1ccc([N+](=O)[O-])cc1,99.3%,95.3%,99.6%,95.8%,84%,83.1%,94.8%,101%,95.1%,102%,102%,93.7%,98.8%,91.4%,102%,107%,97.9%,63.7%,88.5%
COc1cc(-c2nn(-c3cccc(NC(=O)CN4CCOCC4)c3)cc2-c2cccnc2)ccc1Cl,66.7%,65.2%,65.5%,88%,92.7%,58%,48.2%,61.4%,63.3%,84.3%,82.1%,95.8%,85.4%,68.6%,125%,87.6%,93.3%,74.3%,70.9%
COc1ccc2nc(-c3ccc(Cl)cc3)cc(-c3nnc(SC/C(=N\O)c4ccccc4)n3-c3ccccc3)c2c1,84.4%,71.8%,102%,104%,85.8%,54.1%,79.1%,89.4%,76.1%,94.3%,89.9%,96.2%,95.8%,78.2%,111%,90.2%,96.3%,47.5%,59.3%
CCOC(=O)c1cc(C(=O)c2ccc(Cl)cc2)n2ccc(-c3cc[n+](CC(=O)c4ccc(OC)cc4)cc3)cc12,75.5%,-9.81% (active),93.2%,77%,13.2%,51.5%,98.3%,107%,12.9%,99.6%,97.6%,96.4%,102%,73.5%,124%,96.4%,73.9%,11.1%,-3.14% (active)
COc1cc(NC(=O)Nc2cnc(Nc3ccc(N4CCOCC4)cc3)nc2Oc2cccc(OC)c2)cc(OC)c1,81.9%,37.2%,9.13% (active),66.6%,22%,47.5%,-19.9% (active),22.8%,33.3%,32.2%,40%,66.5%,43.3%,6.12% (active),54.7%,32.8%,39.1%,61.3%,–
